Bioassay records as filed in PubChem.
Compounds with a hit are over-represented: about 3.7% of the library has one in this group of screens.
A549 tox: Nrf2 qHTS screen for inhibitors: counterscreen for cytotoxicity | Potency, µM (highest dose often 46 µM), usual class: inhibitors | A549 ARE-Fluc cells, CellTiter-Fluor viability, 18-24 h | 390,000 tested, 0.16% active | AID 504648, 2011
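A549 ARE_Fluc cells in 5% FBS OPTI-MEM were exposed to compounds in concentration-response for 18-24 h at 37 deg C. Viability was read by CellTiter-Fluor fluorescence (Ex 405/Em 525) after 30 min, before the luciferase read.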
ClpP mod: qHTS Assay for Activators of ClpP; ATP-dependent Clp protease proteolytic subunit (Bacillus subtilis (strain 168)), P80244; purified B. subtilis ClpP, FRET peptide cleavage, 20 min; Potency, µM (top dose mostly 57.5 µM); 340,000 tested, 1.9% active; AID 651965, 2013; active means well fitted falling curve with a large enough effect; inconclusive means small, poorly fitted or top-dose-only effect; inactive means no such curve, though single readings can be large or run the other way; further: the source files actives as falling curves though it sought activators and does not explain the sign; nearly all actives have a fitted effect of over 65% in size
Target sequence (P80244 whole entry, looked up): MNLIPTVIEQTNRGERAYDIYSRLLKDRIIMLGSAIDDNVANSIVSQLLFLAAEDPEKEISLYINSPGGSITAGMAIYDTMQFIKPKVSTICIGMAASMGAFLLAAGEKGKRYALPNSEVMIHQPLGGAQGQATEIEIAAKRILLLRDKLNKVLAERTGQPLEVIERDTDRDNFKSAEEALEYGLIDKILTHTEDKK
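Purified B. subtilis ClpP, 10 microg/mL final in Tris/HCl pH8 with KCl, BSA, glycerol and Tween-20, cleaved an Abz/nitrotyrosine-quenched decapeptide. Fluorescence (ex 320, em 430) was read at 0 and 20 min at room temperature. Delta was normalized to 5.8 microM ADEP and DMSO/no-enzyme controls.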
Nrf2 block: Nrf2 qHTS screen for inhibitors. A549 ARE-Fluc reporter, luciferase luminescence, 18-24 h. Potency, µM (doses to about 46 µM), most hits filed as inhibitors. 360,000 tested, 2.1% active; further: nearly all actives have a fitted effect of over 60% in size
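Nrf2 activity is the BugLite luminescence, read 15 min after reagent at room temperature, following CellTiter-Fluor cytotoxicity readout (30 min, 37C). Compound titrations were applied for 18-24 h to 5000 A549 ARE_Fluc cells/well in 5% FBS OPTI-MEM.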
miR-21 reporter: qHTS Assay for Modulators of miRNAs and/orActivators of miR-21 | HeLa miR-21 FLuc reporter, luciferase, 48 h | Potency, µM (titrated, usually from 38.3 µM), hits mostly activators | 340,000 tested, under 10 active | AID 2288, 2010;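 further: miR-21 action dims this reporter so a rising signal means less miR-21 action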
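HeLa cells endogenously expressing miR-21, stably carrying CMV-driven firefly luciferase with a downstream miR-21 binding site, 2000 cells/well. Titrations up to approximately 40 uM, 48 hours; luciferase luminescence read.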
IL-2 act: qHTS of IL-2 Activators | IL-2 activation reporter assay, cell-based qHTS; stimulated with anti-CD3/CD4/CD28 beads; in transgenic mouse T cells | 360,000 tested, 0.065% active | activation, % (series mostly up to about 46 µM); in the data active means activation above about 50%; inconclusive means mostly about 30% to 49%
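Unstimulated transgenic mouse T cells; 60-min compound exposure; bead-based TCR/CD4/CD28 stimulation; 18 h culture, 37 degrees C; dual fluorescence (EGFP, DsRed) plate cytometry.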
Nrf2 ARE act: qHTS of Nrf2 Activators | AREc32 ARE-luciferase reporter (MCF7-derived line), luminescence, 24 h | Potency, µM (series often up to 46.1 µM), usual class: activators | 410,000 tested, 0.31% active; further: nearly all actives have a fitted effect of over 65% in size
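AREc32_Fluc, 1000 cells/well, OPTI-MEM + 5% FBS, o/n 37 deg C 5% CO2; 23 nL cpd by pin tool, 24 hr; Steady-Glo 30 min RT, luminescence.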
Hits are given with their value; – = inactive; ? = inconclusive; · = no result shown; [ ] = remark or other dose. Unless noted, the call rests on the fitted dose curve; in most records, active means well fitted curve in the direction sought with a large enough effect; inconclusive means small, poorly fitted or top-dose-only effect, or another doubt; inactive means no such curve, though single readings can be large; an effect the other way counts as inactive or inconclusive.

SMILES	A549 tox	ClpP mod	Nrf2 block	miR-21 reporter	IL-2 act	Nrf2 ARE act
CC(=O)Sc1nc(-c2ccccc2)[nH]c1S(=O)(=O)c1ccc(C)cc1	–	·	–	–	–	–
CCOC(=O)c1c(S(=O)(=O)N2CCC(C(=O)Nc3cccc(C)n3)CC2)c(C)n(C)c1C	–	–	·	–	·	–
COc1ccc(-n2nc(C(=O)NCc3ccco3)c3ccccc3c2=O)cc1	–	22µM	?	–	–	–
CC(C)COc1ccc(C(=O)N(CC(=O)Nc2ccccc2C(F)(F)F)Cc2ccco2)cc1	?	·	18µM	·	–	–
O=C(Nc1ccc(F)cc1)N(Cc1cccs1)Cc1cc2cc3c(cc2[nH]c1=O)OCO3	–	32µM	–	–	–	–
COc1ccc2oc(C(=O)OCC(=O)NC(C)(C#N)C3CC3)c(C)c2c1 (centres undefined)	–	32µM	–	·	–	–
O=S(=O)(c1ccc2nc(Nc3ccc(Br)cc3F)ccc2c1)N1CCCC1	?	?	?	–	·	–
Cc1cc2c(cc1C)N[C@]1(C[C@H]3CCCC(=O)N4CC[C@@H](C1)[C@@H]34)C(=NC1CCCCC1)N2	·	–	·	·	·	·
O=C(CN(Cc1ccco1)C(=O)c1ccc([N+](=O)[O-])cc1)Nc1ccccc1C(F)(F)F	–	–	–	·	–	–
CN(c1ccc(F)cc1)S(=O)(=O)N1CCCC(C(=O)NCc2ccccc2Cl)C1 (centres undefined)	–	–	?	–	·	–
COc1cc(OC)c(NC(=O)c2ccc3nc(C(C)C)oc3c2)cc1Cl	–	–	·	–	·	–
CCOc1ccc(N2C(=O)C3C(c4ccccc4)=NN(c4ccccc4)C3C2=O)cc1 (centres undefined)	–	11µM	–	–	–	–
O=C(COC(=O)c1cccs1)NCCN1C(=O)CSC1=O	–	–	?	–	–	–
O=c1nc2n(CCO)c3ccccc3cc-2c(=O)[nH]1	–	31.6µM	–	·	–	–
CC(=O)c1c(C)[nH]c(C(=O)CN2CCN(S(=O)(=O)c3ccc(C(C)C)cc3)CC2)c1C	–	–	15µM	·	–	–
O=C(Nc1ccc(S(=O)(=O)N2CCCCC2c2cccnc2)cc1)c1ccccc1F (centres undefined)	–	–	–	–	–	–
CC1(C)CC(=O)C2=C(C1)NC(Nc1nc3ccccc3o1)=NC2c1cccc(O)c1 (centres undefined)	?	–	21µM	·	·	·
COc1cccc(/C=N/NC(=O)c2cc3cc([N+](=O)[O-])ccc3s2)c1O	?	–	15µM	–	–	–
O=[N+]([O-])c1cc(S(=O)(=O)C(F)(F)F)ccc1Sc1nc2ccccc2[nH]1	–	25µM	–	?	–	–
Cc1ccc(-n2ncc3c(Nc4cccc(C)c4C)ncnc32)cc1	–	?	·	–	·	–
Cc1ccc(-c2nnc3c(C(F)(F)F)nc4ccccc4n23)cc1	?	13µM	23µM	–	–	–
O=C(Nc1ccc(F)cc1)N(Cc1ccco1)Cc1cc2cc3c(cc2[nH]c1=O)OCO3	–	32µM	?	–	–	–
O=S(=O)(c1ccc2c(c1)OCCO2)N1CCN(S(=O)(=O)c2cccs2)CC1	–	·	–	·	·	·
COc1ccc(S(=O)(=O)N2CCN(CCCOc3ccc(F)cc3)CC2)cc1OC	–	·	23µM	–	–	–
O=C(C[n+]1cccc2cccc(O)c21)c1ccc(Cl)cc1	·	–	·	·	·	·
SMILES	A549 tox	ClpP mod	Nrf2 block	miR-21 reporter	IL-2 act	Nrf2 ARE act
COc1ccc(-c2nn(C)c3sc(C(=O)Nc4cc(OC)c(OC)c(OC)c4)cc23)cc1OC	?	–	23µM	–	·	–
CCc1ccc(OC(C)C(=O)N2CCC(c3nc4ccccc4s3)CC2)cc1 (centres undefined)	–	–	18µM	–	·	–
COc1ccc(C2c3c(n(Cc4ccccc4)cnc3=N)Oc3ccc4ccccc4c32)cc1OC (centres undefined)	–	·	–	·	·	·
CNc1snc(C)c1C(=O)OCC(=O)c1cc(F)ccc1OC	–	–	12µM	·	–	?
CCc1nc2ccccc2c(C(=O)OCC(=O)Nc2cccc(S(=O)(=O)NC3=NCCCCC3)c2)c1C	–	·	16µM	?	–	–
COc1ccc(CCNc2ccc(N3C(=O)CC(C)C3=O)cc2[N+](=O)[O-])cc1OC (centres undefined)	–	·	15µM	–	–	–
